# Reference: PubChem BioAssay (NCI)
# The panel holds about 83,000 compounds, 20% with a hit somewhere; the sample as a whole holds those more often.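 Assay: single dose, 48 h. Readout: percent growth (0 = no net growth; negative = cell death). Active: <10.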 A number with no mark means an inactive call. The source made the active and inactive calls.
# System: BT-549 breast
# Experiment: NCI-60 one-dose screen, 48 h (100 = growth as untreated, 0 = no growth, -100 = all killed)
# Settings: 10 µM unless noted
row,SMILES,growth
1,COc1ccc(C(=O)/C(=N/Nc2ccccc2)c2ccc(OC)cc2)cc1,103%
2,Cn1c(=O)c2[nH]c(CC(=O)O)nc2n(C)c1=O,107%
3,C=CC1=NC(C)(C)CC(C)O1 (stereo not given),109%
4,O=C(Nc1ccccc1)c1ccco1,98.1%
5,CCOC(=O)CNC,109%
6,Cc1cc(Cl)cc(Cc2cc(Cl)cc(C)c2O)c1O,1.21% (active)
7,CC12CCC3c4ccc(O)cc4CCC3C1CCC2=O (stereo not given),89.2%
8,Cc1onc(-c2ccccc2Cl)c1C(=O)Cl,117%
9,Nc1cc(N)ncn1,101%
10,ClCC(Cl)C1CCC(Cl)C(Cl)C1 (stereo not given),103%
11,O=[N+]([O-])c1ccc(-c2nc(N(CCO)CCO)c3ccccc3n2)o1,-88.5% (active)
12,C=CCC(OC(C)=O)c1ccc(OC)c(OC)c1 (stereo not given),116%
13,C/C(Cc1ccccc1)=N\O,107%
14,OCc1cccnc1,106%
15,Cc1onc(-c2c(F)cccc2Cl)c1-c1ncc(-c2ccc(Br)cc2)o1,40.7%
16,CC(C)c1ncc([N+](=O)[O-])n1C,103%
17,Oc1ccc(CCC2CCNc3ccccc32)cc1 (stereo not given),47.2%
18,CCOC(=O)C(CCC#N)(CCC#N)C(=O)OCC,98%

row,SMILES,growth
1,CCOC(=O)C(COS(C)(=O)=O)(COS(C)(=O)=O)C(=O)OCC,106%
2,CC(C)C(C)(C)C(=O)C(C)(C)C(C)(C)C,82%
3,CC(=O)O[C@H]1CC[C@]2(C)C3=C(C(=O)C[C@H]2C1(C)C)[C@]1(C)CC[C@H]([C@H](C)CCC(=O)O)[C@@]1(C)CC3=O,93.9%
4,CC(=O)OCC1CCC(COC(C)=O)CC1 (stereo not given),112%
5,CC(=O)NNC(=S)N/C=C/c1c(C)ccc([N+](=O)[O-])c1[N+](=O)[O-],99.9%
6,CCOC(=O)c1c[nH][nH]c1=O,106%
7,O=S(Cc1ccccc1)/C(=C/NC(=S)Nc1ccccc1)c1ccccc1 (stereo not given),97.6%
8,COc1ccc(C)cc1NC(=O)SC(C)C,101% [100 µM]
9,Nc1ncnc(Nc2ccc(C(F)(F)F)cc2)n1,98.2%
10,Cc1c(Cl)cccc1N=C=S,87.9%
11,O=C(OC1CCCC1)c1ccccc1Cl,104%
12,BrCc1cccc(C[P+](c2ccccc2)(c2ccccc2)c2ccccc2)c1,93.1%
13,Cc1c(-c2ccc(C3CCCCC3)cc2)nc2ccc(F)cc2c1C(=O)O,65.2%
14,CC(=O)NC(CCc1ccc(Cl)c(Cl)c1)c1cccc(O)c(=O)c1 (stereo not given),19.3%
15,COc1cccc(C(=O)NNC(=O)c2cccc3ccccc23)c1,110%
16,O=C(CCl)Nc1ccccc1SCc1cc(Cl)cc2c1OCOC2,71.9%
17,CCN(CC)c1ccc2nc3ccc(N=Nc4ccc(N(C)C)cc4)cc3[n+](-c3ccccc3)c2c1,-23.3% (active)
